Measurements: PubChem BioAssay (EPA / NIEHS)
Where “and” joins values, the source holds several entries; their conditions need not be identical. Identical values can stand only once. Calls of active or inactive are those of the source. The calls were made as follows: active = hit-call score of the fitted dose curve at least 0.9, where 1 is the maximum; inactive = score below 0.9.

Read-out: Collagen I, COL1A1 (gene 1277)
Assay: BSK_MyoF_CollagenI: BioMAP Diversity Plus: MyoF Assay for Collagen I Biomarker Activity (AID 2284238)
Details: primary human lung fibroblasts
Protocol: BSK_MyoF is a cell-based, multiplexed-readout assay that uses lung fibroblasts, […], with measurements taken at 24 hours after chemical dosing in a microplate: 96-well plate.BSK_MyoF_CollagenI is an assay component measured in the BSK_MyoF assay. It measures Collagen I antibody related to regulation of gene expression using ELISA technology.Data from the assay component BSK_MyoF_CollagenI was analyzed at the endpoint, BSK_MyoF_CollagenI, in the positive analysis fitting direction relative to DMSO as the negative control and baseline of activity. Using a type of binding reporter, gain or loss-of-signal activity can be used to understand protein changes. To generalize the intended target to other relatable targets, this assay endpoint is annotated to the 'cell adhesion molecules' intended target family, where the subfamily is 'collagen'.
The levels of cell surface (or secreted, indicated by the prefix "s") biomarker endpoints were measured by ELISA. Overt cytotoxicity to cells in confluent adherent cultures (all systems other than the BT system) was assessed by measuring total protein levels using sulforhodamine B (SRB) staining in parallel cultures at the time of biomarker measurements, indicated as SRB endpoints. For proliferation assays for adherent cell types, individual cell types are cultured at sub-confluence and relative cell numbers quantified by SRB staining at time points optimized for each system (48 h: 3C and CASM3C systems; 72 h: BT and HDF3CGF systems; 96 h: SAg system). SRB was performed by staining cells with 0.1% SRB after fixation with 10% TCA and reading wells at 560 nm.Viability and proliferation of PBMC (T cells) was quantified by Alamar Blue reduction for the SAg and BT systems. For PBMC viability (referred to as PBMC Cytotoxicity within the assay endpoint names), cells were plated (75,000/well in a 96-well plate) and then chemical samples added for 1 h before addition of activators, SEB and TSST-1 (20 ng/mL final concentration each). Cells were incubated for 90 h. Then, Alamar Blue (20 uL/well) (Invitrogen, Cat DAL1100) was added for 6 h, and the plates were read with a fluorescence microplate reader at 546/580 nm (excitation/emission). For PBMC proliferation, cells were plated and activated as above but incubated for only 16 h prior to addition of Alamar Blue. Plates were read after 6 h.

Structure (SMILES) | outcome | AC50
CCNc1nc(NC(C)(C)C)nc(SC)n1 | inactive | –
COc1cc(OC)nc(NC(=O)NS(=O)(=O)c2ncccc2C(=O)N(C)C)n1 | inactive | –
O=S(=O)(c1ccc(Cl)cc1)c1ccc(Cl)cc1 | inactive | –
CCOP(=S)(OCC)SCCS(=O)(=O)CC | inactive | –
Nc1ncc([N+](=O)[O-])s1 | inactive | –
CCCCCCCCC(=O)NCc1ccc(O)c(OC)c1 | inactive | –
CC1(C)Cc2cccc(O)c2O1 | inactive | –
COC[C@H](C)N(C(=O)CCl)c1c(C)csc1C | inactive | –
O=Cc1cccc(Oc2ccccc2)c1 | inactive | –
O=C(OC1CCCCC1)c1ccccc1C(=O)OC1CCCCC1 | – | 13 µM (active)
COP(=S)(OC)Oc1cc(Cl)c(Cl)cc1Cl | inactive | –
CCOC(=O)/C=C(C)/C=C/C[C@@H](C)CCCC(C)C | – | 32.5 µM (active)
COC(=O)c1sccc1S(=O)(=O)NC(=O)Nc1nc(C)nc(OC)n1 | inactive | –
COP(=S)(OC)Oc1c(Cl)cc(C)cc1Cl | inactive | –
C(=NC1CCCCC1)=NC1CCCCC1 | – | 5.82 µM (active)
OCc1ccco1 | inactive | –
CCSC(C)CC1CC(=O)C(C(CC)=NOC/C=C/Cl)=C(O)C1 (stereo unspecified) | inactive | –
Nc1cccc2ccccc12 | inactive | –

Structure (SMILES) | outcome | AC50
O=C(O)CCC(F)(C(F)(F)F)C(F)(F)F | inactive | –
BrCCBr | inactive | –
O=C(O)C(F)(F)C(F)(F)C(F)(F)C(F)(F)C(F)(F)C(F)(F)C(F)(F)C(F)(F)C(F)(F)C(F)(F)F | – | 2.19 µM (active) and 2.25 µM (active)
Oc1ccc(-c2ccccc2)cc1 | inactive | –
CC(C)CCCCCCOC(=O)c1ccccc1C(=O)OCCCCCCC(C)C | inactive | –
COP(=S)(OC)Oc1ccc(S(=O)(=O)N(C)C)cc1 | inactive | –
NC(=S)Nc1ccccc1 | inactive | –
ClC1=C(Cl)[C@]2(Cl)[C@H]3[C@H]([C@H]4C=C[C@H]3C4)[C@@]1(Cl)C2(Cl)Cl | inactive | –
CCOP(=S)(OCC)Oc1ccc(S(C)=O)cc1 (stereo unspecified) | inactive | –
Nc1ccc(-c2ccc(N)c(Cl)c2)cc1Cl | – | 13.7 µM (active)
Oc1c(I)cc(I)cc1I | – | 9.61 µM (active)
O=C(O)C(F)(F)C(F)(F)C(F)(F)C(F)(F)C(F)(F)C(F)(F)F | inactive | –
CCCCC(CC)CO[N+](=O)[O-] (stereo unspecified) | inactive | –
CC(=O)C(Cl)C(=O)N(C)C (stereo unspecified) | inactive | –
ClC(Cl)=C(Cl)C(Cl)=C(Cl)Cl | – | 29.7 µM (active)
CC(C)c1ccc(CO)cc1 | inactive | –
O=[N+]([O-])c1ccc2c3c(cccc13)CC2 | inactive | –
COP(=S)(OC)Oc1ccc(Sc2ccc(OP(=S)(OC)OC)cc2)cc1 | – | 28.7 µM (active)
